These results are taken from PubChem BioAssay AID493054 (Broad Institute, 2011).

Entries with a potency or affinity are not part of this list. Unmarked numbers belong to inactive results.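 How the source made its calls: active means viability loss with fitted half-maximal dose at most ten times the highest valid dose tested; inconclusive means flat viability loss between 30 and 70%, or poor curve fit; inactive means the rest, including flat curves or rising signal.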

This assay in a line: BJeH cell viability loss – BJeH cells, dry powder, counter-screen for Ras selective lethality project, dose response (AID 493054). Particulars: BJeH fibroblasts viability, Alamar Blue fluorescence, 48 h; series mostly up to 45 µM; activity change, negative = viability loss: at the top concentration. Background: Counterscreens check selectivity or assay interference.
Regarding `O=C(c1[nH]ncc1[N+](=O)[O-])N1CCN(C(c2ccccc2)c2ccccc2)CC1`, the “activity change, negative = viability loss” value is 8.38%.

In the case of `COCC(=O)N(c1ccc(OC)c(Cl)c1)C(C(=O)NCCc1ccccc1)c1cccs1` (centres undefined), the “activity change, negative = viability loss” value is -1.47%.

For `COc1ccc(N(C(=O)CO)C(C(=O)NCCc2ccccc2)c2cccs2)cc1Cl` (centres undefined), the “activity change, negative = viability loss” value was 4.07%. The result for `CCC(=O)N(c1ccc(OC)c(Cl)c1)C(C(=O)NCCc1ccccc1)c1cccs1` (centres undefined) reads 1.23%.
